Source: PubChem (National Center for Advancing Translational Sciences (NCATS))
In the library only some 12% were active in any assay of this set; here they are far more common.
Sfp PPTase inh: inhibitors of Bacillus subtilis Sfp phosphopantetheinyl transferase; Potency, µM, without a hit: largest response in the series, negative = inhibition, most hits filed as inhibitors; Biochemical Sfp PPTase activity, qHTS; hit rate 3.5% among 310,000;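 note: the enzyme is Sfp with the accession as filed and its product quenches rhodamine fluorescence; 0% = enzyme reaction without inhibitor and -100% = no enzyme wells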
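Buffer: 50 mM Hepes-Na pH 7.6, 10 mM MgCl2, 0.01% Nonidet P-40, 0.01% BSA. Enzyme 15 nM, pre-exposed to compound 15 min; substrates then added and fluorescence change tracked over 30 min.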
HP1b binding inh: blocks HP1-beta chromodomain binding to methylated histone tails | AlphaScreen HP1-beta / biotin-H3K9me3 peptide binding | hit rate 0.56% among 390,000 | Potency, µM (series often up to 114 µM), inactives show top-dose activity change, negative = inhibition, hits mostly inhibitors | P83916; note: nearly all actives have a fitted effect of over 70% in size
Target sequence (P83916 whole entry, looked up): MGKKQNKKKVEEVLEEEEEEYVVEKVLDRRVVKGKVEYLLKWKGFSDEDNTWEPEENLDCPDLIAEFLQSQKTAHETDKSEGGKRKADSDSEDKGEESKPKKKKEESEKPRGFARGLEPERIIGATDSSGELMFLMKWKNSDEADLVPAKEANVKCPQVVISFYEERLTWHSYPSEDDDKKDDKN
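HP1-beta protein (50 nM final) preincubated 30 min at room temperature with biotinylated H3(1-18)K9me3 peptide (50 nM) in PBS pH 7.4, 0.01% Tween-20, then compound added for 30 min. AlphaScreen streptavidin donor/nickel chelate acceptor beads (10 ug/mL final), 30 min dark, luminescence read.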
G9a inh: inhibitors of human histone lysine methyltransferase G9a. Potency, µM (top dose mostly 102 µM), inactives show at the highest dose activity, negative = inhibition, hits mostly inhibitors. G9a H3K9 monomethylation, AlphaScreen, 2 h. hit rate 8.8% among 350,000; note: % is set by controls: 0 for no effect and ±100 for the full control effect; nearly all actives have a fitted effect of over 75% in size
Target sequence (Q96KQ7 913-1193 limits assumed): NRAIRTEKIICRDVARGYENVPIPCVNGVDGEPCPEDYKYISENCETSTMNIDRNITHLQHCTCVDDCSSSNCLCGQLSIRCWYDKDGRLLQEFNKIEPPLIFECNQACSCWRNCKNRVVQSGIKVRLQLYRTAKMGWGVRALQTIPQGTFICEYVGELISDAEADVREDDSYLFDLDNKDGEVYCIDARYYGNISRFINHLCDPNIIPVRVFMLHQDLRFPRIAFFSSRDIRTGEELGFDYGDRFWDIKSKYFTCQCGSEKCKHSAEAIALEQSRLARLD
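Step 1: enzyme (final 20 nM) with compound, 15 min RT. Step 2: substrate peptide 500 nM and SAM 20 uM, 2 h RT. Step 3: anti-H3K9me1 antibody and AlphaScreen beads, 10 min, then plate read.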
BAZ2B inh: BAZ2B (human) inhibition; Potency, µM (series often up to 114 µM), for inactives: at the highest dose activity change, negative = inhibition, most hits filed as inhibitors; AlphaScreen BAZ2B-H3K14Ac peptide displacement; Q9UIF8; hit rate 4.4% among 360,000; note: % is set by controls: 0 for no effect and ±100 for the full control effect; nearly all actives have a fitted effect of over 60% in size
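BAZ2B 50 nM plus b-H3(5-23)K14Ac 50 nM, PBS pH 7.4/0.01% Tween-20, 30 min RT; compound added (max 110 uM), 30 min RT; streptavidin donor/Ni-chelate acceptor beads 10 ug/mL final, 20 min dark; AlphaScreen read.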
JMJD2A Tudor: inhibitors of human JMJD2A Tudor domain; O75164; AlphaScreen JMJD2A-Tudor / H3K4me3 peptide binding; Potency, µM (series often up to 114 µM), inactives show at the top dose activity change, negative = inhibition, most hits filed as inhibitors; hit rate 4.4% among 390,000; AID 504339; note: % is set by controls: 0 for no effect and ±100 for the full control effect; nearly all actives have a fitted effect of over 50% in size
* marks the source's active call; other numbers are inactive results; ? = inconclusive; · = not tested or not shown; [ ] = dose if it differs, or a comment. Calls come from the whole dose curve; as a rule, active = well fitted curve in the direction sought with a large enough effect; inconclusive = small, poorly fitted or top-dose-only effect, or another doubt; inactive = no such curve, though single readings can be large; an effect the other way counts as inactive or inconclusive. Potency is the fitted concentration of half-maximal effect.

SMILES	Sfp PPTase inh	HP1b binding inh	G9a inh	BAZ2B inh	JMJD2A Tudor
Cc1ccc(C(=O)OCC(=O)Nc2ccc(F)c(Cl)c2)o1	·	24%	9%[59 µM]	7%	-12%
CCCCCC(=O)NNC(=S)NC(=O)c1ccc([N+](=O)[O-])cc1	35µM*	?	2.5µM*	-37%	?
O=C(c1ccc2c(c1)OCO2)n1nnc2ccccc21	10%	·	45µM*	-17%	·
Oc1c(Cl)cc(Cl)cc1/C=N/Nc1ncc(Br)cn1	5%	28%	5%	-8%	-7%
COc1ccc(C(=O)CCC(=O)NCCc2c[nH]c3ccccc23)cc1OC	22%	30%	-7%	-13%	-14%
CCc1noc(C)c1C(=O)Nc1nc(-c2ccc(OC)cc2)cs1	·	13%	-8%	2%	-6%
CCn1c2c(c(=O)n3ncc(C(=O)Nc4cccc(Cl)c4C)c13)CN(Cc1ccc(OC)cc1)CC2	·	14%[57 µM]	14µM*	-9%	?
C[C@@H]1O[C@@H](OC2C(O)C(OCCc3ccc(O)c(O)c3)OC(CO)C2OC(=O)/C=C/c2ccc(O)c(O)c2)[C@H](O)[C@H](O)[C@H]1O (stereo partly drawn)	·	·	?	32µM*	·
COCCCNC(=O)C1CCN(C(=O)c2cc3sccc3n2Cc2ccc(F)cc2)CC1	-2%	21%	4%	2%	-12%
O=C(Nc1nn[nH]n1)c1ccc(S(=O)(=O)N2CCCCC2)cc1	-23%	58%	50µM*	71µM*	?
COc1ccc(C2Nc3ccccc3C(=O)N2CC(C)(C)C)cc1COc1ccc(NC(C)=O)cc1 (stereo not drawn)	·	·	·	·	56µM*
COC(=O)c1cccc(NC(=O)Cc2ccc(OC)cc2)c1C	17%	27%	11%	-5%	-3%
O=c1[nH]c(CSc2cccc[n+]2[O-])nc2ccccc12	45µM*	47%	·	-4%	-1%
CC1(C)c2cc(O)ccc2OC1N1CCOCC1 (stereo not drawn)	7%	42%	8.9µM*	-13%	-11%
Nc1nc(Nc2ccccc2)nc(N2CCCC2)c1[N+](=O)[O-]	5%	-10%	-7%	?	?
COc1ccc(NC(=O)CN(c2ccc(C)cc2)S(=O)(=O)c2cccc3nonc23)cc1OC	·	6%	?	·	-33%
c1ccc2[nH]c(SCCN3CCOCC3)nc2c1	8%	23%	17%[59 µM]	6%	-13%
CN(C)C(CNC(=O)C1CCCN(C(=O)c2ccc(Cl)cc2)C1)c1ccco1 (stereo not drawn)	-8%	18%	?	-8%	-31%
O=C1CCCc2ccccc2N1Cc1c(Cl)cccc1Cl	?	21%	-20%[12.7 µM]	9%	2%
O=C(N/N=C/c1cccnc1)c1cccc(S(=O)(=O)N2CCCC2)c1	22%	41%	4%[59 µM]	-12%	-4%
O=C(CSC(=S)N1CCCC1)N1CCN(S(=O)(=O)c2cccc(F)c2)CC1	·	33%	-33%	-5%	?
Cc1ccccc1/C=N/n1c(-c2cc(-c3ccccc3)n[nH]2)n[nH]c1=S	56µM*	39%	?	0%	?
COc1ccc(CCNC(=O)c2ccc(CNS(=O)(=O)c3cc(C)ccc3C)cc2)cc1OC	3%	5%	22µM*	-6%	-21%
COc1ccc(NC(=O)CNC(=O)c2nn(-c3ccc(OC)cc3OC)c(=O)c3ccccc23)c(OC)c1	7%	9%	-3%	-2%	-6%
O=[N+]([O-])c1cccc2ccc(/C=C/c3ccc(F)cc3)nc12	2%	-16%	13µM*	?	?
SMILES	Sfp PPTase inh	HP1b binding inh	G9a inh	BAZ2B inh	JMJD2A Tudor
COc1cccc(C(=S)N2CCCC2)c1OC	50µM*	?	8.9µM*	5%	-2%
COc1ccc(/C=N/NC(=O)c2cccc(Br)c2)cc1Cn1cc(Cl)cn1	7%	63%	108%[59 µM]	-37%[57.1 µM]	-15%
COc1cccc(/C=C/C(=O)Nc2cccc(C(C)=O)c2)c1OC	10%	31%	-10%	-13%	1%
COc1ccc(NC(=S)Nc2ccccn2)cc1	-4%	38%	40µM*	-33%	-8%
S=C(c1ccc(Br)cc1)N1CCCC1	-11%	11%	45µM*	-4%	0%
COc1ccc(NC2=C(C(C)=O)C(c3ccc(OC)cc3)C(C(C)=O)C(C)(O)C2)cc1 (stereo not drawn)	7%	-12%	?	-21%	-5%[11.4 µM]
CC(=O)C1=C(c2ccc(C)cc2)N(C(C)=O)n2c(nnc2-c2ccccc2)S1	·	66%	-1%[59 µM]	1%	-1%
O=C(O)c1nn(-c2ccccc2C(F)(F)F)cc1O	0%	19%	?	-35%	-10%
COc1ccc(C2C(C#N)=C(N)Nc3nc4ccccc4n32)cc1 (stereo not drawn)	27%	15%	?	3%	-11%
COC(=O)[C@]1(Cc2ccccc2)N[C@H](CN(C)C(=O)C2CCCCC2)[C@@H]2C(=O)N(Cc3ccccc3)C(=O)[C@@H]21	·	48%	·	·	-2%
Cc1c(/C=N/NC(N)=O)c2ccccn2c1C(=O)c1ccncc1	1%	4%	45µM*	-37%	?
Cc1c(NC(=S)N/N=C\c2ccccc2O)c(=O)n(-c2ccccc2)n1C	13%	38%	10%[59 µM]	3.2µM*	40µM*
CN(CC(=O)Nc1ccc(Cl)cc1)S(=O)(=O)c1cccc2cccnc12	12%	54%	45µM*	9%	-14%
O=C(COc1ccc(Cl)cc1)N1CCCCC1	-1%	50%	4%[59 µM]	3%	-34%
COc1cc(/C=C2/SC(=S)N(CC(=O)Nc3cccnc3)C2=O)cc(OC)c1OC	-23%	8%	-10%	?	?
CC(CCc1ccccc1)NC(=O)COC(=O)c1cccc(N(C)C)c1 (stereo not drawn)	-4%	4%	11%	-23%	?
O=S(=O)(c1ccccc1)c1nc(-c2ccco2)oc1Nc1ccccc1	3%	-6%	7.9µM*	?	-1%
O=C(O)CCCNC(=O)c1cncc(Br)c1	17%	22%	-26%	4%	-13%
O=Cc1ccc(-n2cc(C=O)c3ccccc32)cc1	-27%	17%	-4%	-4%	-2%
O=C1CCC[C@@H]2[C@@H](Cc3ccccc3)[C@H](N3CCN(c4ccccc4)CC3)C[C@@H]3CCN1[C@@H]32	·	-21%	·	·	45µM*
C=CCN(CC=C)S(=O)(=O)c1ncn[nH]1	-24%	15%	?	79µM*	-34%
COc1ccccc1Nc1nc(-c2cccc([N+](=O)[O-])c2)cs1	11µM*	-14%	?	?	?
